Results on 63 compounds are retold here after PubChem BioAssay AID1566 (Sanford-Burnham Center for Chemical Genomics, 2009).

In general, inhibition refers to the drop in the measured response relative to a control, in per cent.

Hit rate of the full screen: of about 290,000 compounds, about 1,800 (0.62%) were called active. Only a selection was taken, and actives are over-represented in it overall. Values without a mark were called inactive. No stated cut-off is given here; in the data, active means inhibition above about 50%; inactive means the rest.

A short description of this assay: inhibition of NOD2-driven NF-kB reporter – cell-based, luminescence, uHTS, HEK293 (AID 1566). The note with it: HEK293 NOD2/NF-kB luciferase reporter, at 4 µM, stronger effect = higher value.
As for `COc1cc2cc(Br)cc(Br)c2nc1C`, the inhibition is 5.9%.
In the case of `CNC(=O)COC(=O)c1c2c(nc3ccccc13)CCC2`, the inhibition was 4.8%.
In the case of `CC(=O)NC1=C(NC2CCS(=O)(=O)C2)C(=O)c2ccccc2C1=O` (stereo not drawn) it was 5.3%.
For the compound `CCN(CC)CCCNc1ncnc2ccccc12`, the inhibition was 9.5%.
For `Cc1no[n+]([O-])c1COc1ccc(/C=N/n2nnnc2N)cc1`, the inhibition is -31%.
As for `Cc1ccn2cc(C(=O)N3CCCC(Nc4ccc(F)cc4)C3)nc2c1` (stereo not drawn), the inhibition was -9.3%.
`Cc1nc(C)c(C(=O)N/N=C/c2cc(Br)ccc2O)s1`: the inhibition was 50.9% (active).
Then `O=C(OCc1nc2ccccc2s1)c1cc2ccccc2oc1=O`, with -0.9%; and `CC(C)NC(=O)NC(=O)COC(=O)C1(C)CC1(Cl)Cl` (stereo not drawn), with -8.2%; and `COc1cccc(/C=N/NC(=O)C[n+]2ccccc2)c1O`, with 1%.
As to `Cc1c(CC(=O)N[C@@H](C)C(=O)O)c(=O)oc2cc3occ(-c4ccccc4)c3cc12`, the inhibition is 14%.
On to `Fc1ccc(NC(=S)Nc2cc(Cl)ccc2Cl)cc1`, for which the inhibition was -16.8%.
`Cc1ccc(-n2nc3c(=O)n(CCCC(=O)N4CCC(C)CC4)nc(C)c3c2C)cc1`: the inhibition was 27.9%.
Then `COc1ccc(/C=C/C(=O)Nc2ccccc2C(F)(F)F)cc1`, with -25.4%.
As for `O=C(CSc1ccc(Br)cc1)N1CCOCC1`, the inhibition was 0%.
`CC1(C)CC(NC(=O)c2cccc3ccccc23)CC(C)(C)N1`: the inhibition is -1.7%.
For the compound `Cc1[nH]c2ccccc2c1-c1nc2ccccc2[nH]c1=O`, the inhibition is 4.1%.
In the case of `O=C(Nc1ccc2ccccc2n1)Nc1ccccc1F` it was -1.1%.
`COc1ccc(S(=O)(=O)Nc2ccc3c(c2)OCCO3)cc1OC`: the inhibition was 4%.
On to `CCCCN1C=CC(=C2C(=O)c3ccccc3C2=O)C=C1`, for which the inhibition is 79.8% (active).
As for `COc1ccc(C2NC(=O)NC(C)=C2[N+](=O)[O-])cc1OC` (stereo not drawn), the inhibition is 9.2%.
Then `Cc1ncc(CO)c(/C=N/NC(=O)c2ccc(Br)cc2)c1O`, with 51.6% (active); and `COc1ccc(C(=O)N2CCC(n3nccc3NC(=O)C3CC3)CC2)c(OC)c1OC`, with 12.7%.
For `C/C(=N\NC(=O)NC1CCCCC1)c1ccco1`, the inhibition was -11.6%.
For `COC(=O)Cc1cc(=O)[nH]c(Nc2nc3ccccc3o2)n1`, the inhibition was -8.6%.
In the case of `Cc1ccc(C(=O)c2cnc3ccccc3c2-c2ccccc2)cc1` it was 50.7% (active); in that of `Clc1cccc(Cl)c1C[n+]1ccc2ccccc2c1`, 18.8%.
On to `Cc1sc2c(=O)n3c(nc2c1C(=O)NC1CCCCC1)CCCCC3`, for which the inhibition is 16.8%.
On to `O=C(/C=C/c1cn(-c2ccccc2)nc1-c1cccnc1)N1CCCC1`, for which the inhibition is 50.2% (active).
As for `CC(C)CC(=O)Nc1cccc(C(C)O)c1` (stereo not drawn), the inhibition is -0.6%.
Turning to `COc1ccnc(Oc2ccccc2)c1C(=O)N/C=N/OCc1ccccc1F`, the inhibition is 2.7%.
In the case of `CCc1ccc(S(=O)(=O)NCc2cn3ccsc3n2)s1` it was 13.4%; in that of `COc1ccc(Oc2nnc(-c3ccc(C)cc3)c3ccccc23)cc1`, 14.9%; in that of `CCc1ccc(NC(=O)CC2C(=O)N(c3ccc(C)cc3)C(=O)N2C2CC2)cc1` (stereo not drawn), -17.1%.
In the case of `COC(=O)C(CO)NC(=O)C(C)NC(=O)CNC(=O)OCc1ccccc1` (stereo not drawn) it was 9%; in that of `O=C(CC(Nc1ccc(Cl)cc1Cl)C(=O)O)c1ccccc1` (stereo not drawn), 61.2% (active).
On to `C/C(CC(=O)NCc1ccc(Cl)cc1)=N\NC(=O)c1ccccc1F`, for which the inhibition is 4.7%.
Take `COc1ccc(/C=N/NC(=O)c2sc(C)nc2C)cc1`: the inhibition is 13.6%.
Take `O=C(c1ccc(Cl)c([N+](=O)[O-])c1)N1CCCc2ccccc21`: the inhibition was -7.5%.
For `COC(=O)COc1ccc(S(=O)(=O)Nc2cc([N+](=O)[O-])ccc2C)cc1`, the inhibition is 8.7%.
With `CN(C)/N=C/C=C1\CC/C(=C\c2ccc(Br)cc2)C1=O`, the inhibition is -21.2%.
Then `O=C(Nc1ccc2c(c1)OC1(CCCC1)O2)C1CC1`, with -19.4%; and `Cc1ccc(S(=O)(=O)NCCNC(=O)c2ccccc2)cc1`, with -8%; and `CCn1nc(C(=O)OCC(=O)c2cc(C)n(Cc3cccs3)c2C)c2ccccc2c1=O`, with -20.7%.
For `Cc1ccc(C)c(N(C)C(=O)c2cc3c(=O)[nH]c4ccc(C)cc4c3s2)c1`, the inhibition is -16%.
For the compound `COCCn1c(C)cc(C2=NNC(=Nc3ccccc3F)SC2)c1C`, the inhibition was 61.6% (active).
Take `O=C(CSc1nc2ccccc2s1)CSc1nc2ccccc2s1`: the inhibition was 4.4%.
Regarding `COc1ccccc1COc1ccc2c(C)c(CC(=O)O)c(=O)oc2c1C`, the inhibition was 10.3%.
Take `CC(=O)Nc1cc2nn(-c3ccccc3)nc2cc1Cl`: the inhibition was -133%.
On to `O=C1c2ccccc2-n2c1nc1ccccc1c2=O`, for which the inhibition was 26.3%.
Turning to `Cc1onc(-c2ccccc2Cl)c1C(=O)N1CCCCC1C(=O)O` (stereo not drawn), the inhibition was 8%.
As to `COc1cc(SC)ccc1C(=O)Nc1nccs1`, the inhibition is -159%.
For the compound `Cc1cccc(C(=O)c2cnc3ccccc3c2-c2ccccc2)c1`, the inhibition is 1.1%.
As for `Cc1cc(C=C2C(=O)CCCC2=O)c(C)n1-c1ccccc1`, the inhibition is 1.8%.
As to `COCc1cc(C)nc(Nc2ccccc2OC)c1C#N`, the inhibition was 3%.
In the case of `CCCSc1nnc(CSc2nc3ccccc3s2)n1-c1ccccc1` it was 2.7%.
Regarding `COc1ccc(NC(=O)CSc2ncnc3c2sc2ccccc23)c(OC)c1`, the inhibition was -3.6%.
In the case of `C=CCn1c(-c2cc3cccc(OC)c3o2)n[nH]c1=S` it was -1.5%.
On to `O=C(Nc1nnc(C2CC2)s1)c1ccc(Cl)c(S(=O)(=O)N2CCc3ccccc3C2)c1`, for which the inhibition was 41.6%.
With `CCN1CCN(CC(=O)N2c3ccccc3Sc3ccccc32)CC1`, the inhibition is 21.1%.
Regarding `CCOC(=O)c1c(-c2ccc(C)cc2)csc1NC(=O)CCSc1nnc2ccccn12`, the inhibition was 53.9% (active).
Regarding `COCCN1CN=C(NS(=O)(=O)c2ccc(C)cc2)NC1`, the inhibition was 6.3%.
For the compound `OCC[C@@H]1C[C@H](O)[C@@H](O)[C@]2(Cc3ccccc3CCO2)O1`, the inhibition was -4.1%.
